The target of test [1] is Rap guanine nucleotide exchange factor 3 (Homo sapiens) (UniProt O95398). Kind of test: Confirmatory qHTS for agonist of cAMP-regulated guanine nucleotide exchange factor 3 (EPAC1) (AID 1645881).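 Note: EPAC1 catalysed release of BODIPY-GDP from Rap1B seen as fluorescence loss; 100% = effect of cAMP agonist control; nearly all actives have a fitted effect of over 75% in size.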 For orientation: qHTS replaces the single test concentration by a dilution series.
Test [2] deals with Rap guanine nucleotide exchange factor 4 (Homo sapiens) (UniProt Q8WZA2). Kind of test: Confirmatory qHTS for antagonist of cAMP-regulated guanine nucleotide exchange factor 4 (EPAC2) (AID 1645885). For activity change, negative = inhibition: % is set by controls: 0 for no effect and ±100 for the full control effect. Note: nearly all actives have a fitted effect of over 25% in size. Note: potency is the fitted concentration of half-maximal effect.
Sequence of Rap guanine nucleotide exchange factor 4 (Homo sapiens) (Q8WZA2 whole entry, looked up): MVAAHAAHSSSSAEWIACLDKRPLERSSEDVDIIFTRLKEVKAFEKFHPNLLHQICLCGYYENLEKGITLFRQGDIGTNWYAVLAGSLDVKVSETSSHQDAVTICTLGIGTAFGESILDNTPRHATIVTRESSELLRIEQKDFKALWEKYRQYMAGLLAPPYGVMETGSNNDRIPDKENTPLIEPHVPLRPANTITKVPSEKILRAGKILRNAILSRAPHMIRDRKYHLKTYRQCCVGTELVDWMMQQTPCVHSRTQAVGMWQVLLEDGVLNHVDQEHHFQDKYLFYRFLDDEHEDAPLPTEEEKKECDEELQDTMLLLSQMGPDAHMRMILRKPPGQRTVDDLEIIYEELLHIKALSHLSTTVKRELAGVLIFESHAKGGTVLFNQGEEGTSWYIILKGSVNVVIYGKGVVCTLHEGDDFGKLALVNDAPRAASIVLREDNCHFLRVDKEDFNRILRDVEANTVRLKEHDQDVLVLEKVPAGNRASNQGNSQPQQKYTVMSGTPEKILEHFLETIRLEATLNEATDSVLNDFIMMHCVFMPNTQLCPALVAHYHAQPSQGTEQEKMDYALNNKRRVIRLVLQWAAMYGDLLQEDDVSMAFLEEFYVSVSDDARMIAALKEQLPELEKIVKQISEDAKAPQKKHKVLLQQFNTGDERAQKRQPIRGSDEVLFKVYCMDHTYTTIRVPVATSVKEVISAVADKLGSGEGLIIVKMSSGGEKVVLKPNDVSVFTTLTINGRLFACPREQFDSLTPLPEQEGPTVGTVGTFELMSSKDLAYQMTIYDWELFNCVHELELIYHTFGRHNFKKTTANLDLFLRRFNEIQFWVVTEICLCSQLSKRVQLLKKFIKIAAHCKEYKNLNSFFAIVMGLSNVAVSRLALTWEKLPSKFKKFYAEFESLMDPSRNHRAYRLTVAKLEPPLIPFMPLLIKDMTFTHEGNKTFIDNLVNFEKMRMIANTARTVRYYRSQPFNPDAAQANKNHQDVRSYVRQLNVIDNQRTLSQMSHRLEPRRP
Test [3] has as its target Rap guanine nucleotide exchange factor 3 (Homo sapiens) (UniProt O95398). Kind of test: Counterscreen qHTS for antagonist of cAMP-regulated guanine nucleotide exchange factor 3 (EPAC1) (AID 1645888).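 Note: fluorescence loss as bound BODIPY-GDP is released from Rap1B; % of control where 0% means no effect.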 A digest of the protocol:
(§1)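 Rap1B–BODIPY-GDP (250 nM) with 50 uM GDP; compounds pin-transferred to 9.74 nM–152 uM final (activator) or from 7.32 nM upwards (inhibitor). Fluorescence Ex/Em 480/540 nm read at 5 and 30 min, then after adding cAMP or buffer, at room temperature.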
On the technique in general: Counterscreens check selectivity or assay interference.

The target in test [4] is Rap guanine nucleotide exchange factor 4 (Homo sapiens) (UniProt Q8WZA2). Kind of test: Confirmatory qHTS for agonist of cAMP-regulated guanine nucleotide exchange factor 4 (EPAC2) (AID 1645884). For activation: % is set by controls: 0 for no effect and ±100 for the full control effect.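 Note: nucleotide exchange releases bodipy-GDP from Rap1 and this lowers its fluorescence; nearly all actives have a fitted effect of over 65% in size.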 Note: potency is the fitted concentration of half-maximal effect.
The target of test [5] is Rap guanine nucleotide exchange factor 3 (Homo sapiens) (UniProt O95398). Kind of test: Counterscreen qHTS for agonist of cAMP-regulated guanine nucleotide exchange factor 3 (EPAC1) (AID 1645889). For activation: % of control where 0% means no effect. Note: nearly all actives have a fitted effect of over 40% in size. Note: potency is the fitted concentration of half-maximal effect. A digest of the protocol: as §1
Test [6] addresses Glucocorticoid receptor (Homo sapiens) (UniProt P04150). Kind of test: GR-GFP Redistribution (AID 450;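 active = compounds whose dose series gives a full or clear partial fitted curve of increased nuclear translocation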; note: potency is the fitted concentration of half-maximal effect). Particulars: U2OS GR-GFP nuclear translocation, laser cytometry, 2 h.
The target of test [7] is Guanine nucleotide-binding protein G(i) subunit alpha-1 (Homo sapiens) (UniProt P63096). Kind of test: qHTS Assay for Inhibitors of RGS12 GoLoco Motif Activity (Green Fluorophore) (AID 879).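 Note: 0% = labeled peptide with Gαi1 and full inhibition = labeled peptide alone without protein; negative values mean loss of peptide binding seen as reduced polarization.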 The gist of the method:
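A drop in FITC polarization marked displacement of the FITC-tagged RGS12 GoLoco peptide (10 nM) from Gαi1 (50 nM). Compounds were incubated 10 min at room temperature in Tris pH 7.5 buffer containing 150 mM NaCl, 0.1 mM GDP and 0.05% NP40; unlabeled peptide titration served as control.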

Test [8] concerns the target Muscarinic acetylcholine receptor M1 (Rattus norvegicus) (UniProt P08482). Kind of test: qHTS Assay for Antagonists of Acetylcholine Muscarinic M1 Receptor: Kinetic Measurement of Intracellular Calcium Response (AID 943).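 Note: Fluo-4 calcium signal as peak divided by basal fluorescence over 4 min; nearly all actives have a fitted effect of over 75% in size.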 The gist of the method:
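Quantitative HTS in CHO-M1 (rat receptor) cells: 10 min compound exposure ahead of 100 nM carbachol, Fluo-4 fluorescence followed 4 min, value expressed as peak-to-basal ratio.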

Test [9] concerns the target Pyruvate kinase (Leishmania mexicana) (UniProt Q27686). Kind of test: qHTS Validation Assay for Inhibitors of Leishmania Mexicana Pyruvate Kinase (AID 945).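 Note: 0% = DMSO only neutral control wells.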 The gist of the method: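 An endpoint luciferase assay: 0.2 nM LmPYK E451W turns over 0.5 mM PEP with 0.1 mM ADP for 1 h at room temperature, pH 7.2, before PKLight addition. Values are normalized to DMSO-only wells.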

Test [10] deals with Alpha-galactosidase (Coffea arabica) (UniProt Q42656). Kind of test: Counterscreen for Glucocerebrosidase Inhibitors: qHTS Assay for Coffee Bean alpha-Galactosidase at pH 4.5 (AID 957).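 Note: plate controls were enzyme alone for no effect and no enzyme for full effect.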 The gist of the method:
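Quantitative HTS of compounds (0.7 nM to 77 uM) against coffee bean alpha-galactosidase at pH 4.5, measuring 4-methylumbelliferone fluorescence released from 80 uM substrate.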

Test [11] deals with Alpha-galactosidase A (Homo sapiens) (UniProt P06280). Kind of test: Counterscreen for Glucocerebrosidase Inhibitors: qHTS Assay for Human alpha-Galactosidase at pH 4.5 (AID 992). Note: 0% is about no effect. A digest of the protocol:
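Steps: enzyme (2 nM final), then compound across 0.7 nM to 77 uM, then 80 uM fluorogenic galactopyranoside substrate; incubate 20 min at room temperature; quench at pH 10; measure fluorescence at 365/440 nm.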

For test [12], the target named is alpha-glucosidase (Oryza sativa, rice) (UniProt Q653V4). Kind of test: Counterscreen for Glucocerebrosidase Inhibitors: qHTS Assay for Rice alpha-Glucosidase at pH 5.0 (AID 997).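 Note: 0% = full activity with enzyme and -100% = basal without enzyme.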 A digest of the protocol:
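Endpoint fluorogenic assay at pH 5.0: compounds (0.7 nM to 77 uM) titrated against 4 nM rice enzyme and 400 uM 4-MU-alpha-glucoside for 20 min at room temperature; NaOH/glycine stop, read ex 365/em 440 nm, Hill-fitted AC50.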

For test [13], the target named is Alpha-galactosidase (Coffea arabica) (UniProt Q42656). Kind of test: Counterscreen for Glucocerebrosidase Inhibitors: qHTS Assay for Coffee Bean alpha-Galactosidase at pH 5.9 (AID 998).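 Note: plate controls were uninhibited enzyme for no effect and no-enzyme basal signal for full effect.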 A digest of the protocol: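 Enzyme 2 nM + cpd (0.7 nM–77 uM titration) + 4-MU-alpha-Gal 80 uM, pH 5.9 citrate/Tween-20, RT 20 min, NaOH/glycine stop pH 10, fluor 365/440. Normalized to no-enzyme and full-activity controls; Hill-fit AC50.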
Sequence of Alpha-galactosidase (Coffea arabica) (Q42656 whole entry, looked up): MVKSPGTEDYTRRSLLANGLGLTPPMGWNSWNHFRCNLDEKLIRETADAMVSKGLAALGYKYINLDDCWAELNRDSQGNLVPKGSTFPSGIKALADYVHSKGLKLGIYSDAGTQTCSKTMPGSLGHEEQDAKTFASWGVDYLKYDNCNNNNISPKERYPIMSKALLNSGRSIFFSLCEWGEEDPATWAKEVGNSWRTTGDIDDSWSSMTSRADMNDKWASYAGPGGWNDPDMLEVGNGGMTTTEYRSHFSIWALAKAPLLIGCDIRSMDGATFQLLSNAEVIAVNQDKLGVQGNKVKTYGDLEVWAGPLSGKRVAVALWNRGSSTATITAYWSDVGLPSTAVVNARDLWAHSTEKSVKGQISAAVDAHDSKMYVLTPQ

Test [14] addresses DNA dC->dU-editing enzyme APOBEC-3G (Homo sapiens) (UniProt Q9HC16). Kind of test: qHTS for inhibitors of Vif-A3G interactions: Validation (AID 588379). Note: 0% is about no effect. A digest of the protocol:
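Yellow fluorescence (Ex 488, Em 500-530) of Vif-coexpressing HeLa A3G-eYFP cells, scanned by Acumen cytometer, reports blocked A3G degradation. Cells plated at 700/well overnight at 37 deg C before compound addition, then a further overnight compound incubation at 37 deg C.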

Test [15] addresses Catechol O-methyltransferase (Homo sapiens) (UniProt P21964). Kind of test: Confirmatory Screen for Target Class Profiling of Small Molecule Inhibitors of Methyltransferases (AID 1745852; calls by dose curve; for activity change, negative = inhibition: % is set by controls: 0 for no effect and ±100 for the full control effect). Particulars: MTase-Glo luminescence, SAH detection, recombinant enzyme; measured here: COMT max response; stronger effect = lower value.
Test [16] addresses Guanidinoacetate N-methyltransferase (Homo sapiens) (UniProt Q14353). Described as above. Particulars: MTase-Glo luminescence, SAH detection, recombinant enzyme; activity change, negative = inhibition: at 85.7 µM (top of the series) unless noted.
In test [17] the target is Nicotinamide N-methyltransferase (Homo sapiens) (UniProt P40261). The description is as above. Particulars: MTase-Glo luminescence, SAH detection, recombinant enzyme; measured here: NNMT max response; stronger effect = lower value.
Sequence of Nicotinamide N-methyltransferase (Homo sapiens) (P40261 whole entry, looked up): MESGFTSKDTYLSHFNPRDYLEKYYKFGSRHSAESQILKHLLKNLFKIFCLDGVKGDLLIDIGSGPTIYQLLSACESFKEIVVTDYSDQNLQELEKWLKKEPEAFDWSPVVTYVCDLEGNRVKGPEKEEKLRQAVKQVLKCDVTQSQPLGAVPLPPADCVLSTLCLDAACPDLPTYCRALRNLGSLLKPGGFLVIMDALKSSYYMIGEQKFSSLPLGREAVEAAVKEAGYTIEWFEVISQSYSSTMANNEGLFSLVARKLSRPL
Test [18] deals with Phenylethanolamine N-methyltransferase (Homo sapiens) (UniProt P11086). The test is described as above. Particulars: MTase-Glo luminescence, SAH detection, recombinant enzyme; measured here: PNMT max response; stronger effect = lower value.
Sequence of Phenylethanolamine N-methyltransferase (Homo sapiens) (P11086 whole entry, looked up): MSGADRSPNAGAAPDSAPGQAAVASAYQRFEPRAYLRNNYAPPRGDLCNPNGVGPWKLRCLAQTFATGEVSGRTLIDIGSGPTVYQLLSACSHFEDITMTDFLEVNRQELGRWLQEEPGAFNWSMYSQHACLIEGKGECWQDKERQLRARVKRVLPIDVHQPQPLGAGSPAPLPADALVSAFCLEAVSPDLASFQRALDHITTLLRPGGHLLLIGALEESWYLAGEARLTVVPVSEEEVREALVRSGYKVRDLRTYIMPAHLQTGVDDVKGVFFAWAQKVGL
A short description of test [19]: NCATS anti-infectives library activity on HEK293 viability as a counter-qHTS vs the C. elegans viability qHTS (AID 1745854).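 Note: HEK293 cells exposed to compounds for 24 hr before the viability read; % is set by controls: 0 for no effect and ±100 for the full control effect.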 A digest of the protocol:
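Compound titrations (final up to 41.7 uM) were incubated with HEK293 cells for 24 hr at 37C under 5% CO2. Viable cells were quantified with CellTiter-Glo after 10 min at ambient temperature.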

Test [20] addresses Tumor susceptibility gene 101 protein (Homo sapiens) (UniProt Q99816). Kind of test: qHTS Assay for Iinhibitors of HIV-1 Budding by Blocking the Interaction of PTAP/TSG101: Hit Validation (AID 651600). Note: % is set by controls: 0 for no effect and ±100 for the full control effect; nearly all actives have a fitted effect of over 70% in size. A digest of the protocol:
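FITC-PTAP peptide (50 nM final) binding to Tsg101 binding domain (10 uM final) was measured by polarization after 20 min at r.t. with compounds, in 10 mM HEPES pH 7.5 buffer with 0.15 M NaCl and 0.01% Tween 20.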

Inconclusive results are not listed. Active and inactive are the calls of the source. Unless noted, calls come from the whole dose curve; as a rule, active = well fitted curve in the direction sought with a large enough effect; inconclusive = small, poorly fitted or top-dose-only effect, or another doubt; inactive = no such curve, though single readings can be large; an effect the other way counts as inactive or inconclusive.

Sequence of Rap guanine nucleotide exchange factor 3 (Homo sapiens) (O95398 whole entry, looked up): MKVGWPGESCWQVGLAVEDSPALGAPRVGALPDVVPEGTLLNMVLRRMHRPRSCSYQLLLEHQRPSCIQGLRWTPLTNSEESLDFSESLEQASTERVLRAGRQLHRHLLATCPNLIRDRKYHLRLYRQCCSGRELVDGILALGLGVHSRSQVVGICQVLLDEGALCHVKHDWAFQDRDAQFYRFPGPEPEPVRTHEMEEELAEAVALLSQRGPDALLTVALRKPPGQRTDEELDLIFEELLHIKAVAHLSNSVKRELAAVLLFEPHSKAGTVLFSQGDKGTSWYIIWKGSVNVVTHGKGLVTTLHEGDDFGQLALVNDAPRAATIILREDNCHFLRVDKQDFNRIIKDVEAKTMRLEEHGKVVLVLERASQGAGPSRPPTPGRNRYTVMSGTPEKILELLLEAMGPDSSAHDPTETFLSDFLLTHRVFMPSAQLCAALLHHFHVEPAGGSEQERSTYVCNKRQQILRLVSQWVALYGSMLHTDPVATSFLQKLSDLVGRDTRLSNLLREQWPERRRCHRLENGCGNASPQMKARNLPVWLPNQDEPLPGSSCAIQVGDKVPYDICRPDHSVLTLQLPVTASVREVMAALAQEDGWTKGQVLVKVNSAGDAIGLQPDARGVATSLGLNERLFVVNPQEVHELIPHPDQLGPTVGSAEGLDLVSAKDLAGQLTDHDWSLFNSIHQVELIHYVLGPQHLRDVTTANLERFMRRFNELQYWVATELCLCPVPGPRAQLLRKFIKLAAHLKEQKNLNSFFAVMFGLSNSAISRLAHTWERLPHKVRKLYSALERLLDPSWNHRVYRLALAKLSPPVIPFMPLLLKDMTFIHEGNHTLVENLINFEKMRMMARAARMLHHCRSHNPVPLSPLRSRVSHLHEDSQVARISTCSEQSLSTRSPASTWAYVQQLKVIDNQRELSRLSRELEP
Sequence of Catechol O-methyltransferase (Homo sapiens) (P21964 whole entry, looked up): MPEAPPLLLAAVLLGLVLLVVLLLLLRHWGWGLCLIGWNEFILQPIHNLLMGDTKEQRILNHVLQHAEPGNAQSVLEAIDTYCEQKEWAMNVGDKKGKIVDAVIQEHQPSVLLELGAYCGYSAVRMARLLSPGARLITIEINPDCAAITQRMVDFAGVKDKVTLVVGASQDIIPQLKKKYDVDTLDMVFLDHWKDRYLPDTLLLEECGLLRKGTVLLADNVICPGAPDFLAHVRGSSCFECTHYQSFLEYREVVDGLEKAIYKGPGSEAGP
Sequence of Pyruvate kinase (Leishmania mexicana) (Q27686 2-499 E452W): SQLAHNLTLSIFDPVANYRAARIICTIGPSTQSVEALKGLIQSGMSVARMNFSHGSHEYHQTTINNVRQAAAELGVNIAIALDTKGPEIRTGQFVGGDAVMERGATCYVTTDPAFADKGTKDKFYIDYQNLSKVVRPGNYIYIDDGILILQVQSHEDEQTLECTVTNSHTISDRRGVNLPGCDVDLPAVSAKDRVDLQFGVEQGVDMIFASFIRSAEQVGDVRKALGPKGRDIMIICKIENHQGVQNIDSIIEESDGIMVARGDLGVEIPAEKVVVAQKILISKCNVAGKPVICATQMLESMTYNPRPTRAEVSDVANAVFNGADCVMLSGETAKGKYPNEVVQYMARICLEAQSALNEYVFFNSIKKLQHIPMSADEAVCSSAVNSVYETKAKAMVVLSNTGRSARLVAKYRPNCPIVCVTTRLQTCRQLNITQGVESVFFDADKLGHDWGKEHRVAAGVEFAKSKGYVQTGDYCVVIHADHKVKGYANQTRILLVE
Sequence of Tumor susceptibility gene 101 protein (Homo sapiens) (Q99816 whole entry, looked up, the tested form may be a part): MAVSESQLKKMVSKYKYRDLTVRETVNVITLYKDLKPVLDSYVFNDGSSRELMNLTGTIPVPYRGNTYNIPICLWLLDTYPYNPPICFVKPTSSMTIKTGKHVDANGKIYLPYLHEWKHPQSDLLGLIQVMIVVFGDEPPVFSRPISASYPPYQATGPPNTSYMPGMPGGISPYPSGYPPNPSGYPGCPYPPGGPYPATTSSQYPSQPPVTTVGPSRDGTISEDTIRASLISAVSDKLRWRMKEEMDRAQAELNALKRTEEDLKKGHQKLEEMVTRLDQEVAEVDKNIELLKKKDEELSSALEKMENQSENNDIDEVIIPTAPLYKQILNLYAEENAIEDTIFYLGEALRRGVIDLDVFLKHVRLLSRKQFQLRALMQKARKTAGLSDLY
Sequence of Glucocorticoid receptor (Homo sapiens) (P04150 whole entry, looked up): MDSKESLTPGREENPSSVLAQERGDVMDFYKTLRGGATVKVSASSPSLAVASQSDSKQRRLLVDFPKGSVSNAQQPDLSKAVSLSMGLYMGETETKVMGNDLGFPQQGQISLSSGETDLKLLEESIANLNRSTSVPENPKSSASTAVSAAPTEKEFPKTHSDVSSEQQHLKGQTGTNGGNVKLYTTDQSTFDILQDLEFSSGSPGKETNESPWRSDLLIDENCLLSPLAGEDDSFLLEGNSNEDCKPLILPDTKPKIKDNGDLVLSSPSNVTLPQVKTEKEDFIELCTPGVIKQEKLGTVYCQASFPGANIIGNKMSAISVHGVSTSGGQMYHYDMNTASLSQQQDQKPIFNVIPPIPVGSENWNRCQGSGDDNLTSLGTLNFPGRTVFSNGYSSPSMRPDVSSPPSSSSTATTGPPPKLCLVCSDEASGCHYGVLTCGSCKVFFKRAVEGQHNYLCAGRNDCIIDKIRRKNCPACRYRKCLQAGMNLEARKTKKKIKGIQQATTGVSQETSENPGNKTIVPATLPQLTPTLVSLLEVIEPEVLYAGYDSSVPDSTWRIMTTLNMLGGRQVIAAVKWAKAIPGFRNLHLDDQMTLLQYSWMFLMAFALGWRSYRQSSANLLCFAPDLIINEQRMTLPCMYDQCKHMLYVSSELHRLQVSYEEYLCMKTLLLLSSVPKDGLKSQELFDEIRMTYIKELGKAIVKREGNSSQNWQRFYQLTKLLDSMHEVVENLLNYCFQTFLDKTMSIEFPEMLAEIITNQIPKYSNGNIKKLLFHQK

In the case of `O=C(c1cc(-c2ccc(Cl)cc2)n(-c2ccc(Cl)cc2Cl)n1)N1CCOCC1`, the Potency result in test [1] and in test [2] was “inactive” throughout. In addition, the outcome in test [3] is “inactive”.
In the case of `O=C(c1ccco1)c1cn(Cc2ccccc2)c2ccccc12`, the Potency result in test [1], in [4] and in test [5] was “inactive” throughout. Moreover, in test [3], the outcome is “inactive”.
With `COc1ccc(-n2nnnc2C(c2cccs2)N2CCC(n3c(=O)[nH]c4ccccc43)CC2)cc1` (stereo unspecified), the Potency result in [1] and in test [2] was “inactive” throughout. Besides, in test [3], the outcome was “inactive”.
As to `CCCCCCC(C)(C)c1ccc([C@@H]2C[C@H](O)CC[C@@H]2CCCO)c(O)c1`, the Potency in test [6] is > 46 µM (inactive); in test [2], 35 µM (active). Moreover, the outcome in test [7], in test [10], in [11], in test [12], in test [13] and in test [14] was “inactive” in each case. Moreover, the Potency result in test [8], in test [9], in test [1] and in test [4] was “inactive” each time.
Consider `CN(CCc1ccccn1)C[C@H]1CN2CC[C@H]1C[C@@H]2CNC(=O)Nc1ccsc1`, for which the activity in test [15] is -2.73%; in test [17], 0.703%; in [18], -0.547%. Also, the activity change, negative = inhibition in test [16] is 6.86%.
For `CC(C)N1C(=O)/C(=C/C=C/c2ccco2)C(=O)N(Cc2ccco2)C1=O`, in [4], the activation is 13% [at 17.1 µM, percent relative to cAMP agonist control] (inactive). Besides, the activity change, negative = inhibition in [2] is 22.6% [at 12.7 µM] (inactive); in [3], 52.4% [at 30.8 µM] (inactive).
Regarding `COc1ccc(-c2cc([C@H]3CN4CC[C@H]3C[C@@H]4CN)nc(C)n2)cc1OC`, the activity is 2.55% in test [15], -94.2% in test [17] and 2.63% in [18]. Also, the activity change, negative = inhibition in [16] was 1.77%.
The matching figures for `CC[C@H]1CN2CC[C@H]1C[C@@H]2CNCc1ccc(-c2ccccc2)cc1`: 3.75%, 4.25%, -4.01% and 4.44%.
With `[Cl][Pt].[NH2-].[NH2-].c1ccncc1`, the activity in test [15] is -4.9%; in test [17], -8.73%; in test [18] it was 0.0118%. Moreover, the activity change, negative = inhibition in test [16] is 3.42% [at 57.3 µM].
Take `Cc1cccc(-n2c(O)c(/C=C/C=Nc3ccccc3)c(=O)[nH]c2=O)c1`: the Potency was 33.8 µM (active) in [2] and 39.8 µM (active) in test [5]. Besides, the outcome in test [3] is “inactive”.
On to `C=C[C@H]1CN2CC[C@H]1C[C@@H]2CNC(=O)Nc1ccc(Br)cc1`, for which the activity is 4.06% in [15], -5.4% in test [17] and 4.01% in [18]. Also, the activity change, negative = inhibition in [16] is -0.845%.
Regarding `O=C(Nc1ccccc1F)N[C@H]1N=C(c2ccccc2)c2ccccc2NC1=O`, in [19], the Potency entry is “inactive”.
On to `COc1cccc(N2C(=O)NC(=O)/C(=C\c3cn(C)c4ccccc34)C2=O)c1`, for which the Potency in [4] was 100 µM (active). Further, in test [2], the Potency result was “inactive”. Besides, in test [3], the outcome was “inactive”.
In the case of `CN1/C(=C\C=C2C(=O)NC(=S)NC2=O)C(C)(C)c2ccccc21`, the Potency entry in [20] and in [2] was “inactive” each time. Further, the Potency in [4] was 100 µM (active). For the same compound, in test [3], the outcome was “inactive”.

Values taken from PubChem BioAssay (NCATS).
